HTT aggregate: inhibitors of mutant huntingtin aggregate formation in PC12 cells. Potency, µM (highest dose often 46.1 µM), for inactives: top-dose activity change, negative = inhibition, most hits filed as inhibitors. PC12 HttQ103-GFP aggregates, Acumen cytometry, 40 h. hit rate 1.1% among 220,000. AID 1688; further: potency means the concentration at half of the fitted maximal effect; on the % scale 0 is the no-effect control and ±100 the full control effect; nearly all actives have a fitted effect of over 60% in size
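Huntingtin Q103 exon 1–GFP aggregates in induced PC12 cells (100 nM tebufenozide) were quantified by cytometry from lysates, with compounds dosed in titration.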
HTT ATP protect: Huntington cell model cytoprotection by ATP luminescence. AID 1471. hit rate 0.14% among 230,000. PC12 HTT-Q103 induced, cytoprotection, ATP luminescence, 40 h. Potency, µM (highest dose often 56.4 µM), for the others: cytoprotection (ATP increase), hits mostly activators; further: potency means the concentration at half of the fitted maximal effect; % of control where 0% means no effect; nearly all actives have a fitted effect of over 45% in size
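Compounds were screened for protection of PC12 cells against cell death after tebufenozide induction (100 nM final) of mutant Huntingtin exon 1 (Q103) fused to GFP.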
IMPase cell inh: IMPase inhibition in cells. AID 901. inhibition (IP1 accumulation), % at 46.1 µM. CHO-M1 cells, IP1 accumulation, HTRF TR-FRET ratio. 120,000 tested, under 10 active; active means well fitted curve in the direction sought with a large enough effect in the signal ratio, not every such curve was filed as active; inconclusive means small, poorly fitted or top-dose-only effect, or a change in a side signal; inactive means no such curve, though single readings can be large or run the other way; the % refers to the signal ratio;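 further: cells stimulated with carbachol in lithium chloride buffer; plate controls were DMSO basal wells for no effect and reference inhibitor wells for full effect; higher means more IMPase inhibition seen as more IP1 and lower FRET ratio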
Target sequence (P97697 whole entry, looked up): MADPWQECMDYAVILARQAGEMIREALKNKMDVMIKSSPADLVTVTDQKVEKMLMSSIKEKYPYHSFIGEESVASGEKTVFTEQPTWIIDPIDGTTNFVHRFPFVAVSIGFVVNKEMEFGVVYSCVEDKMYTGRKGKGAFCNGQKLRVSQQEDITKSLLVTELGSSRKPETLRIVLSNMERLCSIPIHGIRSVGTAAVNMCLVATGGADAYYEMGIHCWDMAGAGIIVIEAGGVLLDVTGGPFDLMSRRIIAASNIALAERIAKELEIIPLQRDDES
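CHO-M1 cells (CHO stably expressing M1 receptor), compound up to 46 uM final, stimulated with carbachol (50 uM as added) in buffer with 50mM LiCl, pH 7.4, 30 min at 37C. Cytosolic IP1 read by TR-FRET; AC50 from Hill fits.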
ALOX12 inhib: inhibitors of human 12-lipoxygenase (ALOX12). purified 12-hLO, xylenol orange hydroperoxide absorbance. AID 1452. P18054. hit rate 0.12% among 150,000. Potency, µM (series often up to 57.1 µM), without a hit: at the highest dose activity change, negative = inhibition, hits mostly inhibitors; further: potency means the concentration at half of the fitted maximal effect; on the % scale 0 is the no-effect control and ±100 the full control effect; nearly all actives have a fitted effect of over 55% in size
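Xylenol orange chromogenic assay: hydroperoxide from 12hLO oxidises Fe(II), giving red-shifted Fe(III)-XO absorbance. Conditions: 150 nM enzyme, 40 uM arachidonic acid, 25 mM Hepes pH 7.0, 0.01% Triton X-100, 30 min, room temperature.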
NPSR antagonist: blocks cAMP signaling of the human neuropeptide S receptor; Potency, µM (series often up to 38.3 µM), without a hit: at the top dose activity change, negative = inhibition, usual class: inhibitors; hit rate 1% among 220,000; Q6W5P4; CHO-NPSR cells, cAMP TR-FRET, antagonist mode; further: potency means the concentration at half of the fitted maximal effect; on the % scale 0 is the no-effect control and ±100 the full control effect; nearly all actives have a fitted effect of over 50% in size
Target sequence (Q6W5P4 whole entry, looked up): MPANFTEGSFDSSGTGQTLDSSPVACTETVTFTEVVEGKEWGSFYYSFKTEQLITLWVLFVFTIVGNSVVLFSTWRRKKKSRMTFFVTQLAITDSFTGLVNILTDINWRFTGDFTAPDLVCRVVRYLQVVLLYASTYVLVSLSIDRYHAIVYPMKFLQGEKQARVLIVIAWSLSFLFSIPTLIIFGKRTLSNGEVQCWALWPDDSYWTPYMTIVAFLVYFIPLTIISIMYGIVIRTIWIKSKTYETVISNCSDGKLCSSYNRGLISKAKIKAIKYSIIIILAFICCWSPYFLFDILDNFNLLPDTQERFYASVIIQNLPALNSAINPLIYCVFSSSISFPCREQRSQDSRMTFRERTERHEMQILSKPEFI
PNC inhibitor: perinucleolar compartment assembly inhibition; PC3M PTB-GFP, PNC prevalence imaging, 16 h; hits give low values; activity change (PNC), negative = inhibition, % at 10 µM; hit rate 3.1% among 140,000;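 active means readout at or below -70, meaning at least 70% loss of cells showing the perinucleolar compartment, a nuclear body marking cancer cells; inconclusive means readout between -30 and a set limit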;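 further: plate controls were DMSO wells for no effect and camptothecin positive control wells for full effect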
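Read-out is percentage of cells bearing a perinucleolar compartment, from automated 20x imaging of fixed, Hoechst-stained PC3M PTB-GFP cells. Cells were seeded 4 h, then exposed 16 h to compound (23 nl of library stock) in duplicate plates.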
* hit, by the source's call; ? = inconclusive; · = no result shown; ! = a repeat was not active; [ ] = another dose, or the depositor's remark. This is a sample that favours compounds with a hit; in the whole collection about 3.3% have one here. Unless noted, the call rests on the fitted dose curve; in most records, active means well fitted curve in the direction sought with a large enough effect; inconclusive means small, poorly fitted or top-dose-only effect, or another doubt; inactive means no such curve, though single readings can be large; an effect the other way counts as inactive or inconclusive.

SMILES | HTT aggregate | HTT ATP protect | IMPase cell inh | ALOX12 inhib | NPSR antagonist | PNC inhibitor
O=C(CP(=O)(c1ccccc1)c1ccccc1)N/N=C/c1cc(Br)cc(Br)c1O | 11µM* | ? | -11 | 2% | -23% | -30
O=C(Nc1ccccc1)c1cc2ccccc2o1 | -11% | ? | -6 | 15% | 0%[46.1 µM] | -100*
O=C(ON=C1CCN(S(=O)(=O)c2ccccc2)CC1)c1ccc(F)cc1 | -9% | -15%[10 µM] | -10 | 0% | -7%[46.1 µM] | -100*
CCOc1ccccc1CNS(=O)(=O)c1ccc2[nH]c(=O)sc2c1 | 13µM* | -10% | 6 | 2% | -16%[46.1 µM] | -107*
O=c1n(-c2ccccc2)c(=O)n2n1CCCC2 | 5% | 16%[0.074 µM] | -9 | -9% | -5%[46.1 µM] | -120*
COCCn1c(=O)c(-c2ccccc2)nc2cnc(OC)nc21 | · | -27% | · | · | · | ·
Clc1ccc(CCNc2nc3cc(Cl)c(Cl)cc3n3cnnc23)cc1 | · | · | -1 | · | · | ·
Cc1ccccc1NC(=O)c1ccccc1NC(=O)CCC(=O)O | 2% | · | · | 0% | 0% | -109*
CCOc1cccc(C(=O)Nc2ccc3oc(-c4ccc(C(C)(C)C)cc4)nc3c2)c1 | · | · | -5 | · | · | ·
Cc1ccccc1-c1cncnc1N1CCN(C)CC1 | · | 18% | · | · | · | ·
Nc1nc2cc(S(=O)(=O)NC3=NCCCCC3)ccc2s1 | -12%[9.22 µM] | 5%[10 µM] | · | · | 16% | ·
CCn1c(C)nc2cc(C(=O)N/N=C/c3cccc(OC)c3O)ccc21 | 2µM* | -44%[10 µM] | · | · | -5% | ·
CC(=O)c1sc(NC(=O)C2(F)C(F)(F)C(F)(F)C(F)(F)C(F)(F)C2(F)F)nc1C | 1.4µM* | -5%[0.074 µM] | 9 | -11% | -11%[46.1 µM] | 38
Nc1ncnc2c1ncn2[C@H]1O[C@@H](CSCC[C@@H](N)C(=O)O)[C@H](O)[C@@H]1O | · | 12% | · | · | · | ·
Cc1ccc2cc(C#N)c(SCC(=O)NNC(=O)Cc3ccccc3)nc2c1 | 10% | 17%[10 µM] | · | -1% | 7.9µM* | -5
CC(C)OC(=O)CC(=O)CSc1nc2c(c(-c3cccs3)c1C#N)CCC2 | 11µM* | -4%[1.9 µM] | -26 | 0% | -54% | 9
Cc1c(CNC(=O)c2cnn3c2NC(c2ccc(Br)cc2)CC3C(F)(F)F)cnn1C (stereo not drawn) | -13% | 4% | -1 | -17% | ? | -123*
Cc1ccc(S(=O)(=O)Nc2ccc(O)c(Sc3ncn[nH]3)c2)cc1 | · | · | · | · | 0% | ·
CCOc1ccc(C2C(C(=O)O)CCC(=O)N2C2CCCCC2)cc1 (stereo not drawn) | -9% | -14% | · | · | -18% | ·
CCOC(=O)c1nn(-c2ccccc2F)c2nc(-c3ccco3)c(C#N)c(=O)n12 | -6% | · | · | -1% | -12% | 29
CC(C)CN=C(N)N=C(N)N | · | 20%[10 µM] | · | 4%[11.4 µM] | · | ·
CCN(CC)S(=O)(=O)c1ccc(Oc2ccccc2)cc1 | 16µM* | -9% | 2 | -11% | -14%[46.1 µM] | -8
CCn1c(/C=C/N(C)c2ccccc2)[n+](CC)c2ccc(Cl)cc21 | 4.5µM* | -59%[10 µM] | 7[1.84 µM] | 0% | -7%[46.1 µM] | ?
O=C(Cc1cccs1)Nc1nnc(Cc2ccccc2)s1 | -5% | -49%[10 µM] | -9 | -5% | -11% | 19
CC(C)(C)NC(=O)C(c1ccc(O)cc1)N(C(=O)Cn1nnc(-c2ccc(F)cc2)n1)c1ccccc1F (stereo not drawn) | · | · | · | · | 13µM* | ·
SMILES | HTT aggregate | HTT ATP protect | IMPase cell inh | ALOX12 inhib | NPSR antagonist | PNC inhibitor
COc1ccccc1-c1nnc2n1N=C(C(C)(C)C)CS2 | -2% | 4% | -3 | -1% | -23%[46.1 µM] | -20
CCOC(=O)Cn1c(-c2nonc2NC(=O)c2ccccc2F)nc2ccccc21 | -17%[9.22 µM] | -2% | 2 | -5% | -26%[46.1 µM] | -108*
C[C@@]12CCC(=O)C=C1CC[C@@H]1[C@@H]2[C@H](O)C[C@]2(C)[C@@H]1CC[C@]2(O)C(=O)COC(=O)CCC(=O)O | · | -18%[1.9 µM] | 1 | -3% | · | ·
COc1ccccc1Oc1c(NS(=O)(=O)c2ccc(C(C)(C)C)cc2)nc(-c2ncccn2)nc1OCCO | 11% | 6% | · | · | · | ·
Brc1ccc(OCc2ccccc2)c(CNCc2ccncc2)c1 | ? | -48% | 11 | 4% | -10%[46.1 µM] | -109*
CCCCC[C@H](O)/C=C/[C@H]1C(=O)C=C[C@@H]1C/C=C\CCCC(=O)O | · | 5.6µM*! | · | 1% | · | ·
CSCCC(NC(=O)c1cc([N+](=O)[O-])ccc1Cl)C(=O)O (stereo not drawn) | 4% | 9%[10 µM] | 2 | 1% | 23% | -82*
CCOC(=O)C1=C(CC)Nc2ccccc2N/C1=N\S(=O)(=O)c1cc(Br)ccc1Br | 18µM* | -29% | · | · | -48% | ·
O=c1[nH]c2cc3c(cc2cc1C(c1nnnn1Cc1ccccc1)N1CCCCCC1)OCCO3 (stereo not drawn) | 9% | -61% | -1 | -4% | ? | 2
CCOC(=O)c1c(C)n(C)c2ccc(OC)c(NC(=O)CN3CCSCC3)c12 | 26% | -5% | 1 | -2% | ? | -105*
COc1ccc2c(c1)C(=O)[C@@H](OC(=O)N[C@H]1CCCc3ccccc31)[C@H](c1ccc(OC)c(Br)c1)O2 | · | -14% | · | · | · | ·
CN(C)Cc1ccccc1-c1cncnc1NCc1cccnc1 | · | 11% | · | -6% | · | ·
Cc1c(NC(=O)c2ccco2)cccc1-c1nc2cccnc2s1 | 10µM* | -17%[10 µM] | -11 | -2% | -2%[46.1 µM] | -17
Cc1sc2ncnc(NC3CCN(Cc4ccccc4)CC3)c2c1C | 7.1µM* | 2%[10 µM] | · | · | -50% | ·
COc1cc(C(=O)N2CCN(c3ccc(C)cc3C)CC2)cc(OC)c1OC | ? | -22% | 2 | -4% | 5% | -119*
CCCOc1ccc(Cn2cnc3ccccc32)cc1 | 25µM* | -9% | 14 | -3% | ? | 17
C=CCn1cnc2c(nnn2-c2ccc(C)c(Cl)c2)c1=O | 7%[9.22 µM] | -76% | · | · | -7% | ·
CC(C)c1ccc(NC(=O)COC(=O)[C@H](CCC(N)=O)NC(=O)c2ccc(F)cc2)cc1 | -6% | ? | -13 | -3% | 11% | -12
CCCC(=O)Nc1ccccc1-c1nnn(CC(=O)Nc2ccc(OC)cc2)n1 | -3% | 1%[1.9 µM] | -1 | 2% | -9%[46.1 µM] | -81*
CC(C)(C)n1nnnc1C(c1ccc(C(F)(F)F)cc1)N(Cc1ccc(F)cc1)Cc1ccco1 (stereo not drawn) | 16µM* | -17%[10 µM] | 8 | -1% | -35% | -119*
CC1=NNC(=O)/C1=C\c1cn(-c2ccccc2)nc1-c1cccs1 | ? | -22%[10 µM] | · | -20% | 10µM* | -6
Cc1ccc(NS(=O)(=O)c2cccc(C(=O)NCC3(N(C)C)CCCCC3)c2)cc1 | -1% | -21% | · | · | 10µM* | ·
NCCN | 29% | 6% | · | -2% | · | ·
CC1=C(C(=O)OCC(C)C)C(c2cccc(F)c2)N2C(=O)C(C)SC2=N1 (stereo not drawn) | 4% | 12%[10 µM] | 4 | 3% | ? | ?

Screening results from PubChem.
